# From PubChem BioAssay
# Several values for one entry are separate records, joined by “and”; a condition that tells them apart may be missing. Identical values can stand only once. Records with an inconclusive call do not appear. For part of these data: Potency and affinity values are given separately. Activity calls are given as the source filed them. Unless noted, no rule for the calls is given here.
# What was measured:
# [1] = target: ATP-dependent translocase ABCB1 (Homo sapiens) (UniProt P08183); test: MDR1 (ABCB1) efflux transporter inhibition, cell-based (AID 377; in the data active = fluorescence slope change above about 50%); settings: MDR1-expressing cells, fluorescent substrate accumulation slope; stronger effect = higher value; concentration not given here
# [2] = antimalarial activity against Dd2 strain (AID 2302;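 active = growth inhibition above 50% at the single 2 µM test dose, taken to imply half-maximal potency below 2 µM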;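 also: 0% = DMSO untreated growth and 100% = chloroquine plus artemisinin killed control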); settings: P. falciparum Dd2 in RBCs, LDH growth readout, 72 h; at 2 µM; stronger effect = higher value
# [3] = target: L-lactate dehydrogenase (Plasmodium falciparum (isolate CDC / Honduras)) (UniProt Q27743); test: PfLDH activity inhibition – cell lysate, 3D7 strain, counter-screen for P. falciparum growth inhibition project (AID 2304);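 also: 0% = vehicle and 100% = reference inhibitor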; settings: P. falciparum 3D7 crude extract, LDH APAD/NBT absorbance; at 2 µM; stronger effect = higher value
# [4] = inhibition of 3D7 malaria parasite growth – strain 3D7 (AID 2306);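 also: 0% = DMSO wells and 100% = chloroquine plus artemisinin control wells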; settings: P. falciparum 3D7 erythrocytic growth, LDH absorbance, 72 h; at 2 µM; stronger effect = higher value
# [5] = circadian clock period modulators, cell-based, LOPAC library, luminescence reporter (AID 2774); settings: circadian reporter cells, at 7 µM, actives lie on both sides;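 also: values are relative to mean of DMSO wells on each plate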
# [6] = target: Calcium-dependent protein kinase 1 (Plasmodium falciparum (isolate 3D7)) (UniProt P62344); test: PfCDPK1 kinase inhibitors, biochemical, TCAMS library (AID 1159585; cut-off not given, nearly all actives have IC50 up to about 0.98 µM;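 also: inhibitors leave more ATP so luminescence rises with inhibition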); settings: recombinant PfCDPK1, Kinase-Glo ATP depletion luminescence
# [7] = target: Plasmodium falciparum protein kinase 6 (PK6, PF3D7_1337100) (UniProt Q8IDW1); test: PfPK6 kinase inhibitors, biochemical, TCAMS library (AID 1159586); settings: recombinant PfPK6, Kinase-Glo ATP depletion luminescence
# [8] = target: Protein kinase 7 (PK7), Plasmodium falciparum 3D7 (PF3D7_0213400) (UniProt Q7YTF7); test: inhibition of Plasmodium PK7 catalytic activity – biochemical, TCAMS antimalarial set, Kinase-Glo luminescence (AID 1159587); settings: recombinant PfPK7, Kinase-Glo ATP depletion luminescence
# [9] = growth inhibition of DIPG glioma cells, dose response, cell-based, SU-DIPG-XIII, MIPE5.0, CellTiter-Glo, qHTS (AID 1347064; cut-off not given, nearly all actives have AC50 up to about 23 µM;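 as to AC50: cells exposed to compound for 48 hours before the viability read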); settings: SU-DIPG-XIII viability, CellTiter-Glo ATP luminescence
# [10] = CRL2098 osteosarcoma cell growth inhibition, synergistic combos for chromothripsis tumors, BGB or cisplatin IC20 combos (AID 1671454; in the data active = inhibition above about 80%;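 also: cells exposed for 96 h before readout; 0% = vehicle DMSO and 100% = killing by high DMSO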); settings: CRL2098 osteosarcoma cells, drug combinations, stronger effect = higher value
# [11] = HD-MB03 medulloblastoma cell growth inhibition, synergistic combos for chromothripsis tumors, BGB or cisplatin IC20 combos (AID 1671455; in the data active = inhibition above about 83%;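 also: 0% = vehicle DMSO and 100% = high DMSO as cytotoxic control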); settings: HD-MB03 medulloblastoma cells, stronger effect = higher value
# [12] = UWB1.289 ovarian carcinoma cell growth inhibition, synergistic combos for chromothripsis tumors, BGB or cisplatin combos (AID 1671456; in the data active = inhibition above about 80%;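 also: cells exposed to compound for four days; 0% = vehicle DMSO and 100% = killing by high DMSO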); settings: UWB1.289 ovarian carcinoma cells, stronger effect = higher value
# [13] = LFS_MB_2R medulloblastoma cell growth inhibition, synergistic combos for chromothripsis tumors, cisplatin combos (AID 1671457; in the data active = inhibition above about 80%;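 also: cells exposed to compound for four days before readout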); settings: LFS_MB_2R medulloblastoma cells, stronger effect = higher value
# [14] = UWB1.289_BRCA1 ovarian cancer growth, cell-based, BGB or cisplatin combinations (AID 1671459; in the data active = inhibition above about 80%); settings: UWB1.289 BRCA1 ovarian carcinoma, drug combinations, stronger effect = higher value
# [15] = human astrocyte viability loss, single and combined drugs, cytotoxicity control for chromothriptic childhood tumor combination screen, cell-based, BGB or cisplatin IC20 combos (AID 1671460; in the data active = inhibition above about 80%;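 also: cells exposed to compounds for 96 hours before viability readout; 0% = vehicle and 100% = killing control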); settings: Human astrocytes, drug combinations, stronger effect = higher value
# [16] = test system: Neuropilin-2 / VEGF-C interaction (human); test: inhibitors of NRP2–VEGF-C binding, biochemical, microplate binding format, z-score (AID 743281); settings: microplate NRP2/VEGF-C binding assay; stronger effect = lower value
# [17] = test system: Aerobactin synthetase IucA (Klebsiella pneumoniae); test: IucA aerobactin synthetase inhibitors, biochemical, Tocris library, absorbance (AID 1345561); settings: purified IucA enzyme assay, absorbance (OD) read-out; stronger effect = lower value;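 tested at 8 µM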;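 also: 100% = enzyme without compound and 0% = no enzyme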
# [18] = inhibitors of Cryptococcus chitosan production, flow cytometry, Cibacron Brilliant Red staining (AID 1347148); settings: Cryptococcus neoformans chitosan, stronger effect = lower value; at 99.1 µM unless noted;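 also: compound exposure lasted three days at 37 degrees C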
# [19] = liver-stage malaria parasite growth inhibition, primary screen, cell-based, HepG2, luciferase luminescence, HepG2 viability (AID 624349; in the data active = parasite load remaining mostly below about 12%, no sharp cut-off; inactive = mostly above about 10%;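 also: 100% = mean of DMSO negative control wells on the same plate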); settings: P. berghei liver stage in HepG2, luciferase luminescence, concentration not given here; parasite load remaining: stronger effect = lower value; viability: measured here: HepG2 viability without parasites
# [20] = modifiers of HSF1 nuclear foci, imaging, Selleck Cancer Library (AID 1347162; in the data active = plate-normalised HSF1 focus index below about 0.46); settings: human cells, at 10 µM; SSMD: measured here: HSF1 foci SSMD mean; cell count: measured here: cell number; plate-normalised HSF1 focus index: stronger effect = lower value
# [21] = measured here: combination with BGB at IC20, at 0.5 µM
# [22] = measured here: combination with cisplatin at IC20, at 0.5 µM
# [23] = measured here: combo with BGB at IC20, at 0.5 µM
# [24] = measured here: combo with cisplatin at IC20, at 0.5 µM
# [25] = measured here: inhibition with BGB combination, at 0.05 µM
# [26] = measured here: inhibition with cisplatin combination, at 0.05 µM
# [27] = measured here: combination with cisplatin, at 0.5 µM
# [28] = measured here: combination with cisplatin, at 5 µM
# [29] = BGB combination, concentration series, at 5 µM
# [30] = cisplatin combination, concentration series, at 5 µM
# [31] = measured here: combo with BGB IC20, at 0.5 µM
# [32] = measured here: combo with cisplatin IC20, at 0.5 µM
# Protein kinase 7 (PK7), Plasmodium falciparum 3D7 (PF3D7_0213400), sequence (Q7YTF7 1-343): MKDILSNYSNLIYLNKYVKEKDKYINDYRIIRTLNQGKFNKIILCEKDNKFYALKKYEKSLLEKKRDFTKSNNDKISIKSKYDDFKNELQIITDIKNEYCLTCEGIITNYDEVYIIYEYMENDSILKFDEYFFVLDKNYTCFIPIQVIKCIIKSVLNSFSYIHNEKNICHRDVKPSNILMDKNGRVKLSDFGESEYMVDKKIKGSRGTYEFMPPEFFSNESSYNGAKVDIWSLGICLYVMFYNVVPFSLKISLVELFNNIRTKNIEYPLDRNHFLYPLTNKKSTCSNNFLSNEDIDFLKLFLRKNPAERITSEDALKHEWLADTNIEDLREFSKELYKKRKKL
# ATP-dependent translocase ABCB1 (Homo sapiens), sequence (P08183 whole entry, looked up): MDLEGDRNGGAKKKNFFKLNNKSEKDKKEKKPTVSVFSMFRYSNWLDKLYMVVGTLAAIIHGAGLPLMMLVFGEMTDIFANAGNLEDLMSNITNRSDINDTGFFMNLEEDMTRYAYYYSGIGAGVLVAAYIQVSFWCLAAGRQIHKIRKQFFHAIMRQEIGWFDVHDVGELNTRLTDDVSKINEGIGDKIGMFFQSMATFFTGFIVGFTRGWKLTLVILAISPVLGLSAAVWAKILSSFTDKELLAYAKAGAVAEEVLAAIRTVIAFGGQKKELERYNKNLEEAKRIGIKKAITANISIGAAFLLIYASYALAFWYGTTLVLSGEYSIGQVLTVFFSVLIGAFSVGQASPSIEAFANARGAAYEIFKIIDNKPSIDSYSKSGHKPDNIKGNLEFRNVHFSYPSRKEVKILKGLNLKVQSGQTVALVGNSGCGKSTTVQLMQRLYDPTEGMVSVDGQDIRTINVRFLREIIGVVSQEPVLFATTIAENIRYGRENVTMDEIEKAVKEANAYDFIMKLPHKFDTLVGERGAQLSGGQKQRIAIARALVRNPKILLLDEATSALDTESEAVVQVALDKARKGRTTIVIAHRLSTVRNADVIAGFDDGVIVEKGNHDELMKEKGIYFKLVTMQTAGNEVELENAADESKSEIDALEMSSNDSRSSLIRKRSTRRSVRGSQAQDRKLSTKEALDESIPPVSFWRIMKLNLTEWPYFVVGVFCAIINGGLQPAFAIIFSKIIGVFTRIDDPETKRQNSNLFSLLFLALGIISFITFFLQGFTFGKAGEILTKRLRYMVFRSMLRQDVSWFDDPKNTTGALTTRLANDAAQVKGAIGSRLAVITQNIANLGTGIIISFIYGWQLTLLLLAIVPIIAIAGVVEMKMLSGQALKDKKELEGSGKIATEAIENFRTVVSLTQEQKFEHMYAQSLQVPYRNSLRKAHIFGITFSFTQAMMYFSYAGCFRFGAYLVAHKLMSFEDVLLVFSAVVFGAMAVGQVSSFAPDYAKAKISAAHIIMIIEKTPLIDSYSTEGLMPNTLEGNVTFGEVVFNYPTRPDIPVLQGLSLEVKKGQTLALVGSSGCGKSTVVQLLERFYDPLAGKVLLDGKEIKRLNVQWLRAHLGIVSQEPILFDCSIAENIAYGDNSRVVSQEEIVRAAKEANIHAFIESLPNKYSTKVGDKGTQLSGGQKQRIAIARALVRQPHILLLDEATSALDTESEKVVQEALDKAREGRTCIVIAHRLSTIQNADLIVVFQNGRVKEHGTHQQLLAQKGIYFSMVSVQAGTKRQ
# Calcium-dependent protein kinase 1 (Plasmodium falciparum (isolate 3D7)), sequence (P62344 whole entry, looked up): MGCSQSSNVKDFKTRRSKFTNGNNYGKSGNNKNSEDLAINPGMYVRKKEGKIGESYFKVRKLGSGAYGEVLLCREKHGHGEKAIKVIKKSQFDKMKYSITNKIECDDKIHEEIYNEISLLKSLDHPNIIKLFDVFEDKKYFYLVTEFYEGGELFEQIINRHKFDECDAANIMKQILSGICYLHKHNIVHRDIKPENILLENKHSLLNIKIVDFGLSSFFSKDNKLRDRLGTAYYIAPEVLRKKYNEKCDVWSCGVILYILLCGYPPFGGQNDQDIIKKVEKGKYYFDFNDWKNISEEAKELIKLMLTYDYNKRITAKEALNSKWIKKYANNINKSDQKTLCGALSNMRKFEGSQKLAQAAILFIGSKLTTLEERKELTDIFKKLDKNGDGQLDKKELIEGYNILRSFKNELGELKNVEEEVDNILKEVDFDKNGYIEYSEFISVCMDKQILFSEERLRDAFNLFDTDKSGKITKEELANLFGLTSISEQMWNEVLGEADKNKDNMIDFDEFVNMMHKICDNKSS
# Plasmodium falciparum protein kinase 6 (PK6, PF3D7_1337100), sequence (Q8IDW1 1-305): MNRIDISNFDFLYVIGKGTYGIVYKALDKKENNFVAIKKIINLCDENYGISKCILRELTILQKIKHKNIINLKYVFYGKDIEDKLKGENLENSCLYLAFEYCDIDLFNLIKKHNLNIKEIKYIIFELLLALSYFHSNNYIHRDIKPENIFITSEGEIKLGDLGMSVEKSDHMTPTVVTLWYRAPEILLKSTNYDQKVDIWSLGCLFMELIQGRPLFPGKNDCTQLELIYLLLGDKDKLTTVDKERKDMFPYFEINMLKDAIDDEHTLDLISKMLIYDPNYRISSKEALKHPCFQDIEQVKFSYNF
# L-lactate dehydrogenase (Plasmodium falciparum (isolate CDC / Honduras)), sequence (Q27743 whole entry, looked up): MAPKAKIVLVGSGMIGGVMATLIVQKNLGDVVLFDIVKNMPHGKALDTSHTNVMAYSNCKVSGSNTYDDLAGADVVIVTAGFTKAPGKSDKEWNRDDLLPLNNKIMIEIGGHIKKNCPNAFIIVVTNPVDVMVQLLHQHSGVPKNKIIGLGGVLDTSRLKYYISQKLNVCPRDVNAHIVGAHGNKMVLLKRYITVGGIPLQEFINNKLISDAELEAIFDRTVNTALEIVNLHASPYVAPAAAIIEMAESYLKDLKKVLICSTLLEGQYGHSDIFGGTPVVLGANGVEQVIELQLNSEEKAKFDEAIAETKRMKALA
structure (smiles),measurement,setting,value
CCN(CC)CCCC(C)Nc1c2ccc(Cl)cc2nc2ccc(OC)cc12 (stereo not drawn),fluorescence slope change,[1],75.1% (active)
same,growth inhibition,[2],101% (active)
same,inhibition,[3],0% (inactive)
same,growth inhibition,[4],101% (active)
same,period change,[5],0.21 h (inactive)
same,outcome,[6],inactive
same,outcome,[7],inactive
same,outcome,[8],inactive
same,AC50,[9],8.33 µM (active)
same,inhibition,[10]; at 0.5 µM,-21.4% (inactive)
same,inhibition,[10]; [21],-24.3%
same,inhibition,[10]; [22],-28%
same,inhibition,[11]; at 0.5 µM,0.06% (inactive)
same,inhibition,[11]; [23],19%
same,inhibition,[11]; [24],-11.8%
same,inhibition,[12]; at 0.5 µM,5.88% (inactive)
same,inhibition,[12]; [25],-7.63%
same,inhibition,[12]; [26],-3.99%
same,inhibition,[13]; at 0.5 µM,2.36% (inactive)
same,inhibition,[13]; [27],15%
same,inhibition,[13]; [28],96.1%
same,inhibition,[14]; [29],103%
same,inhibition,[14]; at 0.5 µM,1.64% (inactive)
same,inhibition,[14]; [30],117%
same,inhibition,[15]; at 0.5 µM,-27.9% (inactive)
same,inhibition,[15]; [31],-30.9%
same,inhibition,[15]; [32],-37.3%
Oc1ccc(/C=C/c2cc(O)cc(O)c2)cc1,fluorescence slope change,[1],28.4% (inactive)
same,period change,[5],-0.215 h (inactive)
same,z-score,[16],-0.145 (inactive)
same,remaining activity,[17],117% (inactive)
same,outcome,[9],inactive
same,fold fluorescence,[18],7.05 [at 219.1 µM] (inactive)
CCC1(c2ccccc2)C(=O)NCNC1=O,period change,[5],-0.19 h (inactive)
same,remaining activity,[17],91.8% (inactive)
same,outcome,[9],inactive
CC(C)NCC(O)c1ccc(O)c(O)c1 (stereo not drawn),period change,[5],-0.07 hour (inactive) and 0.21 hour (inactive)
same,remaining activity,[17],108% (inactive)
same,outcome,[9],inactive
CCN(CCO)CCCC(C)Nc1ccnc2cc(Cl)ccc12 (stereo not drawn),growth inhibition,[2],0% (inactive)
same,inhibition,[3],-1% (inactive)
same,growth inhibition,[4],99% (active)
same,parasite load remaining,[19],156% (inactive) and 84.1% (inactive)
same,viability,[19],88.4% and 102%
same,outcome,[6],inactive
same,outcome,[7],inactive
same,outcome,[8],inactive
same,outcome,[9],inactive
Nc1nc2c(ncn2COCCO)c(=O)[nH]1,period change,[5],-0.035 h (inactive)
same,remaining activity,[17],117% (inactive)
same,inhibition,[10]; at 0.5 µM,-82.3% (inactive) and -42.2% (inactive)
same,inhibition,[10]; [21],-65.6% and -27.8%
same,inhibition,[10]; [22],-92.2% and -76%
same,inhibition,[11]; at 0.5 µM,-9.51% (inactive) and -3.72% (inactive)
same,inhibition,[11]; [23],-2.11% and -3.06%
same,inhibition,[11]; [24],-19.5% and -6.04%
same,inhibition,[12]; at 0.5 µM,-7.84% (inactive) and 5.52% (inactive)
same,inhibition,[12]; [25],-9.01% and -4.82%
same,inhibition,[12]; [26],-11.4% and 12.5%
same,inhibition,[13]; at 0.5 µM,-16.1% (inactive) and -6.37% (inactive)
same,inhibition,[13]; [27],-14.9% and -19.4%
same,inhibition,[13]; [28],-76% and -8.06%
same,inhibition,[14]; [29],-23.1% and 1.37%
same,inhibition,[14]; at 0.5 µM,-9.4% (inactive) and 8.78% (inactive)
same,inhibition,[14]; [30],-14.8% and -13.6%
same,inhibition,[15]; at 0.5 µM,-9.43% (inactive) and 7.59% (inactive)
same,inhibition,[15]; [31],-2.39% and 2.09%
same,inhibition,[15]; [32],-29.6% and 5.16%
CN1C(C(=O)Nc2ccccn2)=C(O)c2ccccc2S1(=O)=O,period change,[5],-0.07 h (inactive)
same,z-score,[16],-1.26 (inactive)
same,remaining activity,[17],127% (inactive)
same,outcome,[9],inactive
same,fold fluorescence,[18],4.04 [at 150.9 µM] (inactive)
N=C(N)c1ccc(OCCCCCOc2ccc(C(=N)N)cc2)cc1,fluorescence slope change,[1],28.9% (inactive)
same,growth inhibition,[2],98% (active)
same,inhibition,[3],-2% (inactive)
same,growth inhibition,[4],99% (active)
same,outcome,[6],inactive
same,outcome,[7],inactive
same,outcome,[8],inactive
CN(C)CCCN1c2ccccc2CCc2ccc(Cl)cc21,fluorescence slope change,[1],179% (active)
same,period change,[5],-0.12 h (inactive)
same,remaining activity,[17],96.8% (inactive)
same,outcome,[9],inactive
CCCCCN=C(N)N/N=C/c1c[nH]c2ccc(OC)cc12,growth inhibition,[2],2% (inactive)
same,inhibition,[3],-6% (inactive)
same,growth inhibition,[4],86% (active)
same,parasite load remaining,[19],142% (inactive) and 119% (inactive)
same,viability,[19],84.9% and 86.2%
same,outcome,[16],inactive
same,outcome,[6],inactive
same,outcome,[7],inactive
same,outcome,[8],inactive
same,AC50,[9],13.2 µM (active)
CC[C@H]1CN2CCc3cc(OC)c(OC)cc3[C@@H]2C[C@@H]1C[C@H]1NCCc2cc(OC)c(OC)cc21,growth inhibition,[2],99% (active)
same,inhibition,[3],-3% (inactive)
same,growth inhibition,[4],101% (active)
same,period change,[5],0 h (inactive)
same,parasite load remaining,[19],-66.8% (active)
same,viability,[19],76.3%
same,outcome,[6],inactive
same,outcome,[7],inactive
same,outcome,[8],inactive
same,AC50,[9],0.166 µM (active)
CC[C@H](C)C(=O)O[C@H]1C[C@@H](C)C=C2C=C[C@H](C)[C@H](CC[C@@H]3C[C@@H](O)CC(=O)O3)[C@H]21,fluorescence slope change,[1],166% (active)
same,remaining activity,[17],113% (inactive)
same,fold fluorescence,[18],4.35 [at 123.6 µM] (inactive)
CC1=C(CC(=O)O)c2cc(F)ccc2/C1=C\c1ccc(S(C)=O)cc1 (stereo not drawn),period change,[5],0.265 h (inactive)
same,remaining activity,[17],115% (inactive)
Cc1noc(NS(=O)(=O)c2ccc(N)cc2)c1C,remaining activity,[17],91.4% (inactive)
CCC(C)(C)C(=O)O[C@H]1C[C@@H](C)C=C2C=C[C@H](C)[C@H](CC[C@@H]3C[C@@H](O)CC(=O)O3)[C@H]21,remaining activity,[17],114% (inactive)
same,SSMD,[20],1.41
same,cell count,[20],7420
same,plate-normalised HSF1 focus index,[20],1.09 (inactive)
CCN(CC)CCCC(C)Nc1ccnc2cc(Cl)ccc12 (stereo not drawn),fluorescence slope change,[1],-4.1% (inactive)
same,growth inhibition,[2],96% (active)
same,inhibition,[3],-1% (inactive)
same,growth inhibition,[4],100% (active)
same,period change,[5],0.02 h (inactive)
same,outcome,[6],inactive
same,outcome,[7],inactive
same,outcome,[8],inactive
same,outcome,[9],inactive
